Results with a measured potency or affinity are listed apart. Values without a mark were called inactive. The source made the active and inactive calls.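 Rule for the calls: active = compounds lowering cell ATP signal whose fitted half-maximal concentration is at most twice the top tested dose; inconclusive = flat curve with 30 to 70% signal loss, or poor fit; inactive = the rest.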
Assay: HEK293T cell cytotoxicity, dose response, cytotoxicity control, CellTiter-Glo luminescence, dry powder, set 6 (AID 651949)
Settings: HEK293T viability, CellTiter-Glo ATP luminescence, 48 h; series mostly up to 26 µM; activity change, negative = cytotoxicity: at the top concentration

In order of falling “activity change, negative = cytotoxicity” value:
1. c1ccc(CSc2nnc(-c3cccnc3)o2)nc1  26.4%
2. Clc1ccc(-c2nnc(SCc3cn(Cc4ccccc4)nn3)o2)cc1  16.9%
3. Fc1ccc(-c2nnc(SCc3ccccc3)o2)cc1  14.8%
4. c1ccc(CSc2ncc(-c3ccccc3)o2)cc1  8.63%
5. Fc1ccc(CSc2nnc(-c3cccnc3)o2)cc1  5.85%
6. c1ccc(-c2nnc(SCCN3CCOCC3)o2)cc1  5.28%
7. Cc1ccccc1-c1nnc(SCc2ccccc2)o1  4.81%
8. Cc1ccc(CSc2nnc(-c3ccccc3)o2)cc1  3.5%
9. c1ccc(-c2nnc(SCc3ccncc3)o2)cc1  3.39%
10. CN(C)CCSc1nnc(-c2ccccc2)o1  3.08%
11. FC(F)(F)c1ccccc1-c1nnc(SCc2ccccc2)o1  2.29%
12. FC(F)(F)c1cccc(CSc2nnc(-c3ccccc3)o2)c1  1.3%
13. CS(=O)(=O)c1cccc(CSc2nnc(-c3ccccc3)o2)c1  0.906%
14. Brc1ccc(CSc2nnc(-c3ccccc3)o2)cc1  -4.14%
15. c1ccc(CSc2nnc(-c3cc4ccccc4o3)o2)cc1  -5.2%
16. FC(F)(F)Oc1ccccc1CSc1nnc(-c2ccccc2)o1  -5.32%
17. Fc1ccc(-c2nnc(SCc3ccccn3)o2)cc1  -5.83%
18. c1ccc(-n2cc(CSc3nnc(C4CCCC4)o3)nn2)cc1  -8.38%
19. COc1cccc(CSc2nnc(-c3ccccc3)o2)c1  -8.87%
20. FC1(F)CN(CCSc2nnc(-c3ccccc3)o2)C1  -10.1%
21. c1ccc(-c2nnc(SCCN3CCCC3)o2)cc1  -11.4%
22. FC(F)(F)c1ccccc1CSc1nnc(-c2ccccc2)o1  -13%
23. Fc1ccc(-c2nnc(SCc3cn(-c4ccccc4)nn3)o2)cc1  -13.2%
24. COc1cccc(-c2nnc(SCc3ccccc3)o2)c1  -14.8%
25. O=S(Cc1ccccc1)c1nnc(-c2ccccc2)o1 (centres undefined)  -15%
26. FC1(F)CCN(CCSc2nnc(-c3ccccc3)o2)CC1  -15.2%
27. c1ccc(CSc2nnc(-c3ccccn3)o2)cc1  -16.3%
28. CCSc1nnc(-c2ccccc2)o1  -17.3%
29. FC(F)(F)Oc1ccc(-c2nnc(SCc3ccccc3)o2)cc1  -17.4%
30. COCCSc1nnc(-c2ccccc2)o1  -18.8%
31. c1ccc(CNc2nnc(-c3ccccc3)o2)cc1  -19.3%
32. COc1ccccc1-c1nnc(SCc2ccccn2)o1  -20.3%
33. Clc1cccc(CSc2nnc(-c3ccccc3)o2)c1  -22.5%
34. Brc1ccc(-c2nnc(SCc3ccccn3)o2)cc1  -26.7%
35. c1ccc(-c2nnc(SCC3CC3)o2)cc1  -28.5%
36. Brc1cccc(-c2nnc(SCc3ccccn3)o2)c1  -29.4%
37. COc1ccc(-c2nnc(SCc3ccccn3)o2)cc1  -30.6%
38. O=S(Cc1cn(Cc2ccccc2)nn1)c1nnc(-c2ccc(Cl)cc2)o1 (centres undefined)  -88.3%

With `Fc1ccc(CSc2nnc(-c3ccccc3)o2)cc1` the outcome was “inactive”.

Reference: PubChem BioAssay AID651949 (Broad Institute, 2012)
